# Measurements as given in the supplement of paper PMC3334620.
# The full ranking holds about 33,000 sequences; the median of “E-score (-0.5 to 0.5)” is about -0.0014, and the highest 2% start at about 0.25. The full list was thinned out, with the highest values kept by preference.
# Biological target: T1, Cad1 (UniProt P24813)
# T1 sequence: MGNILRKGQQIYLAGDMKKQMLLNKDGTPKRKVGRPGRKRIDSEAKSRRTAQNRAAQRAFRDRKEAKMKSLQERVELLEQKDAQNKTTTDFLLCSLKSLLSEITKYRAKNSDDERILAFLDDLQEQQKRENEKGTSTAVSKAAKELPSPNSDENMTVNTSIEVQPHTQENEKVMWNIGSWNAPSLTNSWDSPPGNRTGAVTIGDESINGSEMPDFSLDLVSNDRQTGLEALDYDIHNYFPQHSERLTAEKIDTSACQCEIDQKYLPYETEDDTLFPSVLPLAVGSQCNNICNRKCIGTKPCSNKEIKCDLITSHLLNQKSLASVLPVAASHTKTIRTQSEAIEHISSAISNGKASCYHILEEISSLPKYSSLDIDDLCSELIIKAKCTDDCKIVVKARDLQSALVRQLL
# Assay: PBM E-score (8-mer binding enrichment) (E-score (-0.5 to 0.5)); higher = stronger / more preferred TF binding
# Conditions: protein concentration: 100 nM; construct: GST-full length
# Experimental: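 Universal 'all 10-mer' protein binding microarrays (Agilent AMADID 015681) probed with GST-tagged S. cerevisiae TFs (full-length or DBD) made by in vitro transcription/translation (PURExpress), about 100-200 nM. Bound TF was detected with fluorescent anti-GST. Each ungapped 8-mer (which stands for itself and its reverse complement) is scored by the PBM enrichment score (E-score), a modified Wilcoxon-Mann-Whitney statistic from -0.5 to +0.5, computed with the Universal PBM Analysis Suite. Scale: above 0.35 generally sequence-specific binding.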
row,Sequence,PBM E-score
1,AGATCCCT,-0.312
2,AGTAATCA,0.297
3,AAATAGTT,0.129
4,ACATCATA,0.105
5,CGCAGCAC,0.0114
6,ACCCTCTC,-0.183
7,ACGGACTC,-0.0126
8,CTTTCATC,0.0102
9,AAATTACG,-0.00187
10,CACTAATA,0.183
11,AAGAGTCG,0.0695
12,GTGTAATA,0.194
13,AATCATAC,0.0986
14,CATAACGG,-0.00107
15,CGCGCTAC,0.26
16,ACGGCGCT,-0.0736
17,ACAAATAG,0.182
18,ATTACGAA,0.327
19,GAAAATTA,0.13
20,GATTAAAA,0.214
21,AGCGCGAA,0.21
22,CACAGTAA,0.291
23,ACATGACA,0.159
24,CAGAAGAC,0.0287
25,CATATCAA,0.259
26,CCGTAATC,0.143

row,Sequence,PBM E-score
1,GTAGATAA,0.251
2,CTTAGAGC,-0.0659
3,ACTTATAC,0.154
4,ATAATACC,0.215
5,TATTGCAA,0.19
6,CATAAGCC,0.0914
7,CGCGTTCC,0.132
8,TGATTACA,0.275
9,ACGTAAGT,-0.102
10,TTGCGCAA,0.258
11,CAAGAGGG,-0.247
12,TAACGATA,0.261
13,CATTTATA,0.021
14,CTTATAAC,0.177
15,CCGCGCGA,0.295
16,AAGCGATA,0.103
17,CAAATATC,0.261
18,CCGGTCCG,-0.104
19,ATTTGATC,-0.0183
20,CTTACAAG,0.0333
21,CATCCTGC,0.0554
22,ACCGCGAG,-0.00282
23,AGTAATAG,0.16
24,GAGGCTTA,-0.0175
25,AAGGTTGC,-0.00934
26,ATATTTAG,0.255

row,Sequence,PBM E-score
1,TCTTACCA,-0.131
2,CTTTATTA,0.18
3,AGCGCTAC,-0.068
4,ACATTGTG,-0.0593
5,CTGCGCGC,0.302
6,TAGCGACA,0.0174
7,AAAGAACA,0.0562
8,AGCTGAAT,-0.00032
9,GACGAAAC,0.144
10,ATATTACA,0.347
11,ACTCCACT,-0.0657
12,GATTAATC,0.355
13,TATAATAA,0.278
14,GCTGACTA,0.335
15,AGGCGCGC,0.161
16,ACATTGTC,0.292
17,AGTGATTC,0.11
18,TAAGTCCA,0.0496
19,CAGAGACC,-0.145
20,CTGTAATA,0.143
21,ATGTAACA,0.168
22,CACGCGAG,0.239
23,GGTAGTAC,-0.0112
24,ACGCGTAA,0.176
25,AATACTAA,0.253
26,CTTATCAA,0.256

row,Sequence,PBM E-score
1,GTATAAAA,0.18
2,ACTCGAGG,0.107
3,GTATATAC,-0.0771
4,GAACATAA,0.111
5,GACTATCC,-0.0732
6,AATTATGT,0.167
7,CATGCGCA,0.116
8,ATGAAAAT,0.0649
9,ATTGAGTC,0.0114
10,AGCGTGAG,-0.0272
11,GTATCAAA,0.142
12,GCATTAAA,0.103
13,CGTCCGGA,0.099
14,GAGCTAGA,-0.178
15,CATTACAA,0.277
16,GTGACTAA,0.37
17,ACACGCCC,-0.0578
18,GTGACAAA,0.229
19,AATTATCT,0.282
20,CATATTTC,0.0121
21,AGTCGCGG,-0.179
22,CTTATACC,0.0668
23,AGCGCGCT,0.152
24,AGGGTTAG,-0.153
25,ATAAATTA,0.364
26,CATTCGGC,-0.0238

row,Sequence,PBM E-score
1,CGATTACA,0.197
2,CGCCGGCC,-0.124
3,ATAAGTTC,0.197
4,GATGACAC,0.0339
5,ATTTGTCG,0.147
6,ATCCGGAA,0.22
7,ATGACATA,0.267
8,GTTGGTAA,0.19
9,CAGCAACA,0.186
10,CTTATTAA,0.42
11,ACTATTAA,0.123
12,GGAAAGAA,-0.177
13,ATGACAAG,0.127
14,GAACTTAA,0.116
15,AAGATAGA,0.0137
16,ATCGATTC,0.0832
17,AGAATTCG,0.051
18,TATAAATA,0.25
19,CTAGTTGC,0.0214
20,ATAAGAAC,0.205
21,CACTAATG,-0.0516
22,AAATAATA,0.248
23,GAACAAAA,0.274
24,CCCGCGCG,0.298
25,CTTGGCTC,-0.149
26,CGCTACTC,0.0265

row,Sequence,PBM E-score
1,CCCGTTCG,0.016
2,AGTCCTAC,-0.0257
3,ACTACTAT,0.253
4,ATAGATTG,0.0192
5,ATGCTTGC,-0.14
6,CGACTAAG,-0.00537
7,CCAGATGA,-0.131
8,TAAACGTA,0.172
9,AAGGCCAT,0.0298
10,GTATAATA,0.283
11,CCTAATAG,-0.0644
12,AGTACGCA,-0.129
13,AATCACGT,0.184
14,AAACATAG,-0.0611
15,ACTCGTAT,0.0214
16,CATTAACA,0.16
17,CTTAACTA,0.283
18,TTGGCAAA,0.121
19,CCCGCGCA,0.106
20,GACAAGTC,0.00519
21,ATACGTAC,-0.0354
22,GGTGGCAA,-0.0998
23,ACTCGTAG,-0.103
24,AGGTCTCG,-0.2
25,ATTCACGC,0.0118
26,ACTATAGG,-0.161

row,Sequence,PBM E-score
1,ATTCAATG,0.114
2,GTACGCAA,0.0953
3,ATAGCCCA,0.062
4,ACTGGGAA,-0.0452
5,CGCGCAGC,0.103
6,AATCTGGC,-0.102
7,ACTTTCTA,-0.028
8,ACTAACAG,0.193
9,ATGAGGAC,-0.0183
10,TATTAAAA,0.194
11,CGGAACAA,0.29
12,GTTAGTGA,-0.0153
13,GTATGATA,0.23
14,CATGCATA,0.156
15,AATGCATG,0.254
16,CTCGCGGA,-0.155
17,AACTTGAC,0.0523
18,TATTAACA,0.25
19,AATAAATC,-0.0137
20,ACATGGAT,0.0578
